Results from ChEMBL document CHEMBL3988442, “University of Dundee, Small-Polar-MMV Screening Library” (2021).
In all, about 48,000 compounds went through this assay and about 13,000 (27%) showed an effect of 50% or more. The list shows a part of the results.

test system: Wolbachia pipientis; experiment: Anti-Wolbachia Cell-Based Screen; type: functional; parameters: scale not given: in the data most compounds retested in dose-response had high values; conditions: 5 µM

Row | Compound | Percent Effect [%]
1 | Cc1nc(C)n(CC2CCCCN2CC(=O)Nc2ccncc2)n1 (stereo unspecified) | -2.552
2 | O=c1[nH]nc2c(N3CCCCCC3)nccn12 | 114.9
3 | Cc1nc2c(c(C)c1CC(=O)NC(C)c1ccccc1)c(=O)[nH]n2C (stereo unspecified) | -24.46
4 | COc1cc(OC)cc(C(=O)NCC(c2cccn2C)N2CCCC2)c1 (stereo unspecified) | 93.86
5 | Cc1cc(CN(C)C(=O)c2cccc(N3CCCC3=O)c2)no1 | 3.879
6 | COc1cc(CCNC(=O)NCCC2CCCO2)ccc1C (stereo unspecified) | -11.71
7 | Cn1nc(CNC(=O)C2CC2)cc1C1CC1 | 4.922
8 | CN(C)c1cc(CNC(=O)c2cn(-c3ccc(F)cc3)nn2)ccn1 | -3.053
9 | Cc1cnn(CCNCC(=O)NCC2(c3ccccc3)CC2)c1 | 75.55
10 | Cc1ccc(CN2CCC3(CCN(S(=O)(=O)c4ccccc4)C3)C2)o1 (stereo unspecified) | -12.36
11 | CCc1cnc(CN(C(C)=O)C2CCN(CCc3ccncc3)C2)o1 (stereo unspecified) | 111.3
12 | O=C(C[S+]([O-])Cc1ccc(F)cc1Cl)N1CCc2sccc2C1 (stereo unspecified) | -9.716
13 | COc1ccc(-c2nc(CSC3CCCCNC3=O)co2)cc1 (stereo unspecified) | -25.49
14 | CCn1cnnc1CNC(=O)N1CCN(CC(C)C)CC1 | 151.2
15 | CCn1ncnc1C(C)NC(=O)CC1CCN(C(C)C)CC1 (stereo unspecified) | -18.67
16 | CCOc1nnc(CN(C)C2CCCN(c3ccc(C)nn3)C2)s1 (stereo unspecified) | 91.1
17 | O=C(c1ccco1)N1CC(S(=O)(=O)c2ccc(Cl)cc2)C1 | 72.73
18 | CCN(Cc1noc(C2CC2)n1)Cc1ccc(C#N)cc1F | -1.413
19 | CSc1ccccc1CN1C[C@H]2CC[C@@H]1CN(Cc1[nH]cnc1C)C2 | -3.423
20 | COCC1CCCCN1C(=O)c1cc(-c2cccc(OC)c2)n[nH]1 (stereo unspecified) | -6.685
21 | CN(C)c1cc(C(=O)NCC2(c3ccc(F)cc3)CC2)ccn1 | -8.141
22 | CS(=O)(=O)N1Cc2ccccc2CC2(CCN(Cc3ccccn3)C2)C1 (stereo unspecified) | 113.9
23 | CC(C)c1noc(C[S+]([O-])CC(=O)Nc2cc(F)ccc2F)n1 (stereo unspecified) | -11.5
24 | CN(Cc1ncc(-c2ccccc2)o1)C1CCCN(c2cccnn2)C1 (stereo unspecified) | 2.582
25 | CN(C)C(=O)c1n[nH]c2c1CN(CC1CCC1)C2.O=C(O)C(F)(F)F.O=C(O)C(F)(F)F | 93.12
26 | CCC(CNC1CCN(C(C)=O)CC1)Oc1cccc(C)c1 (stereo unspecified) | 3.033

Row | Compound | Percent Effect [%]
27 | COc1ccc(NC(C)C(=O)N2CCN(Cc3ccccc3)CC2)cn1 (stereo unspecified) | 10.35
28 | Cc1cc(C)c2[nH]c(=O)c(CN3CCCC(O)(CO)C3)cc2c1 (stereo unspecified) | -6.012
29 | O=C(O)c1ccc2c(c1)C1(CCCCC1)CN2C(=O)c1cccs1 | -9.46
30 | O=C(Nc1cc(C(F)(F)F)ccc1Cl)c1ccc(N2CCOCC2)nn1 | -2.027
31 | CC1CCN(CC(=O)NC(C#N)c2cnn(-c3ccccc3)c2)CC1 (stereo unspecified) | -3.926
32 | COc1ccc(-c2nc(C(=O)NCC3CCOC3)cs2)cc1OC (stereo unspecified) | 119.6
33 | O=C(CCSc1ccc(F)cc1)N1CCN(c2cnccn2)CC1 | -10.65
34 | NC(=O)CN1CCCC(c2cncc(Nc3ncccn3)n2)C1 (stereo unspecified) | 117.4
35 | O=C(NC1CCCN(c2ccc(OC(F)F)cc2)C1)c1cnc[nH]1 (stereo unspecified) | -8.702
36 | Cc1cnn(CC2CN(Cc3cccc(C(=O)N(C)C)c3)CCO2)c1 (stereo unspecified) | 5.735
37 | Cn1nc(CNC(=O)c2nc3ccccc3s2)c2c1CCOC2 | -7.604
38 | CC(C)c1nc2c(n1C)CCN(CCc1ccccn1)C2 | 5.197
39 | O=C(NCCc1cccs1)[C@]12COC[C@H]1CN(C1CCOCC1)C2.O=C(O)C(F)(F)F | -30.21
40 | COCCC(=O)N1CCC2(CCN(Cc3cccc(F)c3)CC2)CC1.O=C(O)C(F)(F)F | -14.44
41 | Cc1cc(C)n(C2CN(c3nc(-c4ccncc4)nc4c3CCC4)C2)n1 | -1.448
42 | CCn1cc(CN2CCCn3nc(CNC(=O)C4CCC4)cc3C2)cn1 | 6.964
43 | COc1cc(OC)cc(N2CCC(NCc3occc3C)C2=O)c1 (stereo unspecified) | -29.36
44 | CN1CCC(C(=O)N2CCN(Cc3cccc(Cl)c3)CC2)CC1=O (stereo unspecified) | 1.504
45 | O=S(=O)(Cc1cccc(F)c1)NCC(O)Cc1ccccc1 (stereo unspecified) | 13.38
46 | CC(C)N1CCOCC2(CCCN(C(=O)c3cncn3C)C2)C1.O=C(O)C(F)(F)F (stereo unspecified) | -5.769
47 | C1CCCN(c2nc(C3CC3)ns2)CC1 | 16.93
48 | CCOCc1nc(CSc2ccncc2)n(C2CCN(C)CC2)n1 | 13.12
49 | O=C1CCC2(CCCN(C(=O)c3ccc[nH]3)C2)CN1Cc1cccnc1 (stereo unspecified) | -3.42
50 | CC(=O)NCCCSC1CCCN(c2ccccc2Cl)C1=O (stereo unspecified) | 1.649
51 | COCCc1noc(-c2cn(CCc3ccccc3)nn2)n1 | -16.95
52 | CCN(CCc1nc2cc(C)ccc2[nH]1)C(=O)COC | 16.32

Row | Compound | Percent Effect [%]
53 | O=C(CCc1nccs1)N1CCN(c2cccnn2)CC1 | 5.775
54 | CC(=O)c1ccc(N2CCCC(CO)(CCOc3ccccc3)C2)nc1 (stereo unspecified) | 5.356
55 | COc1ccccc1N1CCN(C(=O)c2ccoc2)CC1 | 4.438
56 | CC(=O)N1CCC(c2cnc(NC3CCOCC3)cn2)CC1 | 89.11
57 | COc1ccc(CN2CC[C@H](c3nc4cccc(C(N)=O)c4[nH]3)C2)cc1 | -8.435
58 | Cc1ccccc1N1CCCN(CC2(O)CCCNC2)CC1 (stereo unspecified) | -10.43
59 | O=C(CSc1ccccc1)N1CCC(N2CCCCC2=O)CC1 | -3.003
60 | COc1ccccc1CC1CCCN(C(=O)c2cc[nH]n2)C1 (stereo unspecified) | 10.34
61 | C[S+]([O-])c1nncn1CC(=O)c1ccc(Br)cc1 (stereo unspecified) | -5.183
62 | CS(=O)(=O)CCN1CCN(c2ccc(Cl)cn2)CC1 | -5.169
63 | Cc1n[nH]c(-c2ccc(NC(=O)C(C)(C)N3CCN(C)CC3)cc2)n1 | -11.99
64 | CCSc1ncccc1C(=O)NCc1ccc(N(C)C)cc1 | 103
65 | Cc1c(C(=O)N2CCC2(C)C)nnn1-c1cccc2cccnc12 | 0.9445
66 | COCCN(CC(C)C)c1cc(C)ncn1 | 0.855
67 | CC(C)Oc1cccc(CN2CCC(C(C)N3CCOCC3)CC2)c1 (stereo unspecified) | 8.799
68 | CCCc1nnsc1C(=O)N1CCN(CC(C)O)CC1.Cl (stereo unspecified) | 3.712
69 | c1ccc(-c2ncn(CCCN3CCOCC3)c2-c2ccncc2)cc1 | -9.931
70 | Cc1csc(N2CCCN(C(=O)C(C)n3ccnc3)CC2)n1 (stereo unspecified) | -4.315
71 | CCOc1ncccc1C(=O)Nc1c(C)cnn1CC1CC1 | 12.64
72 | Cc1cccc(CN2CCOC3(COCCN(CCN(C)C)C3)C2)n1.O=C(O)C(F)(F)F.O=C(O)C(F)(F)F.O=C(O)C(F)(F)F (stereo unspecified) | -6.557
73 | CN(C)CCOCC1CN(Cc2ccncc2)Cc2nnn(C)c21.O=C(O)C(F)(F)F.O=C(O)C(F)(F)F.O=C(O)C(F)(F)F (stereo unspecified) | 96.02
74 | CCc1noc(C)c1C(=O)N1CCC(c2[nH]ncc2S(C)(=O)=O)C1 (stereo unspecified) | 111.9
75 | C/C(NC(=O)c1ccccn1)=C1\C(=O)C[C@@H]2[C@H]1C2(C)C | 103
76 | COc1ccc(C(=O)NC2CCN(c3ncccn3)CC2)cc1F | 13.96
77 | Cc1nn(C)c(Cl)c1C(=O)NCc1cccnc1N1CCOCC1 | 97.98
78 | Cc1ncc(CN(Cc2ccccn2)Cc2ccccc2Cl)n1C.O=C(O)CC(O)(CC(=O)O)C(=O)O | 124.9

Row | Compound | Percent Effect [%]
79 | CN(CCO)Cc1nnc(C2CCN(C(=O)c3ccccc3)CC2)n1C | 8.451
80 | Cc1noc(C(C)N(C)CC(=O)NCCc2ccc(Cl)cc2)n1 (stereo unspecified) | 103.9
81 | CN(Cc1ccsc1)C(=O)CN1CCOC(Cn2cncn2)C1 (stereo unspecified) | 122.3
82 | Cn1cnc(S(=O)(=O)NCC2(O)CCc3ccccc32)c1 (stereo unspecified) | -54.8
83 | Cc1cc(CC2COc3ccccc3C2)cnc1N (stereo unspecified) | -19.29
84 | O=C(NCCc1cccnc1)NC1CCOC2(CCCCC2)C1 (stereo unspecified) | -5.946
85 | Cc1cc(-c2ccc(=O)n(C3CCN(C(=O)C4CC4)CC3)n2)c(C)o1 | 96.13
86 | COCCN1CCCC(O)(CN2CCN(c3ccncc3C)CC2)C1=O (stereo unspecified) | -3.963
87 | Cc1cnc(Cn2cc(-c3cccc(C(C)N(C)C)c3)nn2)cn1 (stereo unspecified) | -24.3
88 | Cc1nsc(NC(=O)N2CCN(Cc3ccccc3F)C(=O)C2)n1 | -10.42
89 | CN1CCN(C2CCN(CCOc3cccc(F)c3)CC2)C1=O | 93.98
90 | NC(=O)CN1CCCC(C(=O)N2CCC(O)(c3ccccc3)CC2)C1 (stereo unspecified) | -6.911
91 | Cc1noc(C)c1S(=O)(=O)NCC(C)(O)c1ccc2c(c1)OCO2 (stereo unspecified) | 22.76
92 | O=C(c1cnc2c(cnn2C2CCCC2)c1)N1CCCSCC1 | 112.1
93 | CS(=O)(=O)c1ccc(CN2CCCCC2c2cccc(F)c2)cc1 (stereo unspecified) | 5.873
94 | Cc1nccn1-c1cc(CNC(=O)c2ccnc(N(C)C)c2)ccn1 | 25.84
95 | Cn1cc(-c2ccc(C3CCCCN3Cc3cccnc3)cn2)cn1 (stereo unspecified) | 97.17
96 | COc1ccc(OC)c(CNc2nnc(C(C)(C)C)o2)c1 | 112.6
97 | Cc1nc(CN2CCC(N(C)Cc3noc(C(C)C)n3)C2)cs1 (stereo unspecified) | 19.33
98 | COCc1noc(C2(c3ccc(F)cc3)CCC2)n1 | -10.25
99 | CN(C)C(=O)c1c[nH]nc1C1CCN(S(=O)(=O)c2ccccc2)CC1 | 115.3
100 | O=S(=O)(c1ccccc1F)N1CCC(Oc2cccnn2)CC1 | -7.526
101 | Cn1c(Cn2ccnc2)nnc1C1CCCN(CC(C)(C)C)C1 (stereo unspecified) | -0.4988
